Experimental data as given in PubChem BioAssay (NCATS).
Results filed as inconclusive are left out. Activity calls are given as the source filed them. Unless noted, calls come from the whole dose curve.

How the values were obtained:
[1] = qHTS for Inhibitors of the Functional Ribonucleoprotein Complex (vRNP) of Lassa (LASV) Arenavirus: Viability assay - alamar blue signal for LASV Primary Screen (AID 1347083; calls by dose curve; tested in HEK293 reporter line; note: nearly all actives have a fitted effect of over 80% in size)
[2] = qHTS for Inhibitors of the Functional Ribonucleoprotein Complex (vRNP) of Lymphocytic Choriomeningitis Arenaviruses (LCMV): Viability assay - alamar blue signal for LCMV Primary Screen (AID 1347085; calls by dose curve; tested in HEK293 reporter line; note: nearly all actives have a fitted effect of over 80% in size)
[3] = biological target: Nucleoprotein (Lymphocytic choriomeningitis virus (strain Armstrong)) (UniProt P09992); assay: qHTS for Inhibitors of the Functional Ribonucleoprotein Complex (vRNP) of Lymphocytic Choriomeningitis Arenaviruses (LCMV): LCMV Primary Screen - GLuc reporter signal (AID 1347086); note: nearly all actives have a fitted effect of over 70% in size
Nucleoprotein (Lymphocytic choriomeningitis virus (strain Armstrong)), sequence (P09992 whole entry, looked up): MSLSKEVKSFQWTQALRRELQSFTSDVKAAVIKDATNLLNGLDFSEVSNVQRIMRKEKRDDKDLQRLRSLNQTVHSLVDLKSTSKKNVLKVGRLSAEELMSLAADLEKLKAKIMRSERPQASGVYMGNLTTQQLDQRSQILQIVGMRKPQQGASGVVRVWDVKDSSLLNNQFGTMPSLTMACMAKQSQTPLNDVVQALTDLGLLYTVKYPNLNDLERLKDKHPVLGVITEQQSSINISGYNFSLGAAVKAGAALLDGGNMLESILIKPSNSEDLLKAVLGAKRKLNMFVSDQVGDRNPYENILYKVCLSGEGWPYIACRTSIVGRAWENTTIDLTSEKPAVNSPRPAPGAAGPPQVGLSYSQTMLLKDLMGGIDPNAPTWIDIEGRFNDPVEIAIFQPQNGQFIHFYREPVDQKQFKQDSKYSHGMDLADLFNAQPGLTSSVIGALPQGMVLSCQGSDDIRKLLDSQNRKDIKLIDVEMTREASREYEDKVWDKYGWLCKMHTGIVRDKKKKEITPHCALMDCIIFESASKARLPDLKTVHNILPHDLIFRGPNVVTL
Potency is the fitted concentration of half-maximal effect.

| SMILES | Potency [1] | Potency [2] | Potency [3] |
| --- | --- | --- | --- |
| COc1ccc(-c2c(-c3ccc(O)cc3O)n[nH]c2C)cc1 | inactive | inactive | inactive |
| Cc1cn2c(-c3cn[nH]c3)cnc2c(Nc2ccc(C(=O)N3CCNCC3)cc2F)n1 | 3.85 µM (active) | 1.93 µM (active) | 2.73 µM (active) |
| C[C@]1(CO)CN(c2cc(C(=O)Nc3ccc4c(c3)-c3c(c(C(N)=O)nn3-c3ccc(F)cc3)CC4)c(Cl)cn2)C[C@@]1(C)CO | 1.72 µM (active) | 1.37 µM (active) |  |
| CN(C)CCCNC(=O)c1ccc(-c2cc(O)c3ncccc3c2)cc1 | 38.5 µM (active) | 19.3 µM (active) |  |
| CC1(O)CC(c2nc(-c3ccc4ccc(-c5ccccc5)nc4c3)c3c(N)nccn23)C1 (configuration not stated) | 5.44 µM (active) | 3.85 µM (active) |  |
| CCn1c(-c2nonc2N)nc2c(C#CC(C)(C)O)ncc(OC[C@H]3CCCNC3)c21 | 0.0611 µM (active) | 0.153 µM (active) |  |
| Cc1cc(-c2ccc(CC(=O)Nc3ccc(-c4cccnc4)cc3)cc2)ccn1 | 19.3 µM (active) |  |  |
| Cc1ccc(C(=O)Nc2ccc(CN3CCN(C)CC3)c(C(F)(F)F)c2)cc1C#Cc1cnc2cccnn12 | 1.22 µM (active) | 3.43 µM (active) |  |
| Nc1ccc(C(=O)c2cc3c(ccc4ccccc43)[nH]2)cc1 | 17.2 µM (active) |  |  |
| CC(C)(C)OC(=O)Nc1ccc(-c2cc(C(=O)NCCCCCCC(=O)NO)no2)cc1 | 17.2 µM (active) | 19.3 µM (active) |  |
| COc1cccc2cc(-c3nc(C4CCC(C(=O)O)CC4)n4ncnc(N)c34)[nH]c12 (configuration not stated) | 0.611 µM (active) | 1.72 µM (active) | 3.06 µM (active) |
| CCOc1cc(N2CCC(O)CC2)ccc1Nc1ncc2c(n1)N(C)c1ccccc1C(=O)N2C | 7.69 µM (active) | 6.85 µM (active) | 3.43 µM (active) |
| Cc1ccc(C(=O)N(CCCN)[C@@H](c2nc3cc(Cl)ccc3c(=O)n2Cc2ccccc2)C(C)C)cc1 | inactive |  |  |
| Cc1cc(Nc2cc(N3CCN(C)CC3)nc(Sc3ccc(NC(=O)C4CC4)cc3)n2)n[nH]1 | 19.3 µM (active) | 38.5 µM (active) |  |
| CN1CCC(CNc2ccc3ncc(-c4cccc(OC(F)(F)F)c4)n3n2)CC1 | 17.2 µM (active) |  |  |
| CN1CCN(c2ccc3nc(-c4c(N)c5c(F)cccc5[nH]c4=O)[nH]c3c2)CC1 | 2.17 µM (active) |  |  |
| CC(C)[C@H](C(=O)Nc1ccc(C(=O)NO)cc1)c1ccccc1 | 5.44 µM (active) | 6.85 µM (active) |  |
| Nc1nc(Nc2ccc(S(N)(=O)=O)cc2)nn1C(=O)c1c(F)cccc1F | 24.3 µM (active) |  |  |
| COC(=O)Nc1ccc(-c2nc(N3CCOCC3)c3cnn(C4CCN(C(=O)OC)CC4)c3n2)cc1 | inactive | inactive | inactive |
| O=C(NCCCNc1nc(Nc2cccc(NC(=O)N3CCCC3)c2)ncc1I)c1cccs1 | 3.85 µM (active) | 34.3 µM (active) | inactive |
| O=C(c1ccc(Nc2nccc(-c3cc4ccccc4s3)n2)cc1)N1CCC(N2CCCC2)CC1 | 21.7 µM (active) |  |  |

| SMILES | Potency [1] | Potency [2] | Potency [3] |
| --- | --- | --- | --- |
| CN(c1ncccc1CNc1nc(Nc2ccc3c(c2)CC(=O)N3)ncc1C(F)(F)F)S(C)(=O)=O | 24.3 µM (active) | 34.3 µM (active) |  |
| CC(C)c1ccc(Cn2ccc3c4c(N)nc(NC5CC5)nc4ccc32)cc1 | 7.69 µM (active) | 7.69 µM (active) |  |
| CCCS(=O)(=O)Nc1ccc(F)c(C(=O)c2c[nH]c3ncc(Cl)cc23)c1F | 12.2 µM (active) | 2.73 µM (active) |  |
| O=C1C(Cl)=C(NCCN2CCOCC2)C(=O)c2ncccc21 | 34.3 µM (active) |  |  |
| CC=C1NC(=O)[C@H]2CSSCCC=C[C@H](CC(=O)N[C@H](C(C)C)C(=O)N2)OC(=O)[C@H](C(C)C)NC1=O | 0.0968 µM (active) | 0.0968 µM (active) |  |
| CCN1CCN(CC(=O)Nc2ccc(-c3cccc4c(=O)cc(N5CCOCC5)oc34)c3sc4ccccc4c23)CC1 | 0.544 µM (active) | 1.22 µM (active) | 1.22 µM (active) |
| Cc1nc2cnc3ccc(C#Cc4cccnc4)cc3c2n1-c1ccc(C(C)(C)C#N)cc1 | 0.0432 µM (active) | 0.109 µM (active) | 0.109 µM (active) |
| CC[C@@H]1C(=O)N(C)c2cnc(Nc3ccc(C(=O)NC4CCC(N5CCN(CC6CC6)CC5)CC4)cc3OC)nc2N1C(C)C (some centres not stated) | 0.0968 µM (active) | 0.0968 µM (active) |  |
| Cc1cc(Nc2cc(N3CCN(C)CC3)nc(C=Cc3ccccc3)n2)n[nH]1 | 8.85 µM (active) | 31.4 µM (active) |  |
| COc1cc2c(Oc3ccc(NC(=O)C4(C(=O)Nc5ccc(F)cc5)CC4)cc3F)ccnc2cc1OCCCN1CCOCC1 | 21.7 µM (active) | 21.7 µM (active) |  |
| Cc1[nH]c2ccccc2c1CCNCc1ccc(C=CC(=O)NO)cc1 | 0.863 µM (active) | 0.863 µM (active) |  |
| COc1cc(=C2C=c3ccccc3=N2)[nH]c1=Cc1[nH]c(C)cc1C | 21.7 µM (active) | 21.7 µM (active) |  |
| CCCCc1nc2cc(C=CC(=O)NO)ccc2n1CCN(CC)CC | 6.85 µM (active) | 7.69 µM (active) |  |
| Nc1ccccc1NC(=O)c1ccc(CNC(=O)OCc2cccnc2)cc1 | 12.2 µM (active) |  |  |
| Cc1cccc(C=NNc2cc(N3CCOCC3)nc(OCCc3ccccn3)n2)c1 | 1.93 µM (active) | 1.37 µM (active) |  |
| CCc1cncnc1N1CCN(Cc2nc3ccc(C(F)(F)F)cc3[nH]2)CC1 | inactive | inactive |  |
| CN(C)Cc1ccc(-c2nc3cccc4c3n2CCNC4=O)cc1 | 21.7 µM (active) | 6.85 µM (active) | inactive |
| Cc1cccc(Nc2nc(N[C@@H]3CCCC[C@H]3N)ncc2C(N)=O)c1 | 4.85 µM (active) | inactive | inactive |
| Clc1ccc(C(c2ccc(Cl)cc2)n2cc[n+](CC(OCc3ccc(Cl)cc3Cl)c3ccc(Cl)cc3Cl)c2)cc1 (configuration not stated) |  |  | 15.3 µM (active) |
| COc1cc2c(Oc3ccc4[nH]c(C)cc4c3F)ncnc2cc1OCCCN1CCCC1 |  | inactive | inactive |
